An excerpt weighted towards active compounds, which were near 3.6% of everything screened.
BoNT F protease = BoNT/F light chain protease inhibitors, primary screen, biochemical, flow cytometry, MLPCN library | actives 0.22% (n = 360,000) | inhibition, % at 10 µM | Multiplex microsphere protease cleavage assay | Botulinum neurotoxin type F light chain protease (Clostridium botulinum); in the data active means inhibition above about 35%, passing the limit was not always enough; inconclusive means no clear call, values can overlap the other calls
MazEF act = activators of E. coli MazEF toxin-antitoxin RNase, primary screen, biochemical, fluorescence, uHTS | Endoribonuclease toxin MazF (Escherichia coli (strain K12)), P0AE70 | FAM/BHQ RNA-DNA oligo cleavage fluorescence, 5 h | activation, % at 20 µM | actives 0.32% (n = 350,000) | AID 504720, 2011; in the data active means activation above about 50%
Target sequence (P0AE70 whole entry, looked up): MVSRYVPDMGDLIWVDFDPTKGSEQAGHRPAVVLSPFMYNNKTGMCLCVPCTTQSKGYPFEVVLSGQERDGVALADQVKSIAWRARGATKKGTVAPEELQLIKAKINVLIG
Autofluor counter = counter-screen for toxin protease inhibitors: compound fluorescence; fluorescence intensity (concentration not given with the values); actives 3.1% (n = 360,000); compound autofluorescence counterscreen, microsphere flow cytometry; hits give high values; in the data active means fluorescence intensity above about 16000; inconclusive means no clear call, values can overlap the other calls
BoNT-A LC inh2 = BoNT/A light chain protease inhibitors, primary screen, biochemical, flow cytometry, MLPCN library | inhibition, % at 10 µM | actives 0.17% (n = 360,000) | multiplex microsphere protease substrate cleavage | AID 588499, 2011
Anthrax LF prot = Bacillus anthracis LF protease inhibitors, primary screen, biochemical, multiplex microsphere, MLPCN library | actives 0.12% (n = 360,000) | inhibition, % at 10 µM | multiplex microsphere protease cleavage assay
Of the large screens only hits and unclear results are named; the others gave an inactive call. Unless noted, no stated cut-off is given here; in the data, active means inhibition above about 30%; inconclusive means no clear call, values can overlap the other calls; inactive means below that.

COc1ccc(-c2c(C(=O)c3ccc(Br)cc3)[nH]c(N)c2C(=O)c2ccccc2)cc1OC	none (no result: MazEF act)
CC(SC1CCCC1)C(=O)Nc1ccnn1C(C)C (centres undefined)	Autofluor counter 20011, BoNT-A LC inh2 inconclusive
COc1ccccc1NC(=O)COc1cccc(-n2cnnn2)c1	Autofluor counter 18765
O=[N+]([O-])c1cc(S(=O)(=O)Nc2cccc(C(F)(F)F)c2)ccc1-n1nnc2ccccc21	none
O=C(CSC(=S)N1CCN(c2ccccc2)CC1)Nc1nc(-c2ccccc2)c(-c2ccccc2)o1	none
CC(=O)N(Cc1cccnc1)Cc1cc2ccccc2[nH]c1=O	Autofluor counter 23316
CCOC(=O)C1CCC2(CC1)C(C#N)=C(N)Oc1n[nH]c(C)c12 (centres undefined)	Autofluor counter 20477
C=C(C)C1CC=C(C)/C(=N/NC(=O)COc2ccc(C)cc2)C1 (centres undefined)	Autofluor counter 21182
Cc1ccc(N=Nc2c(O)n(CN3CCOCC3)c3ccccc23)cc1	MazEF act 57
Cc1ccccc1CSc1nc(C(C)(C)C)cc(=O)[nH]1	none
O=C(NCc1ccccc1)C1c2ccccc2OCC(=O)N1CC(F)(F)F (centres undefined)	none (no result: MazEF act)
Cc1ccc(-n2nc(C)cc2NC(=O)COc2cc(C)cc3oc(=O)c4c(c23)CCC4)cc1	Autofluor counter 22051
COc1ccc(-n2nc3c(N4CCC(C(=O)NCc5ccccc5C)CC4)nnc(C)c3c2C)cc1	none
O=C(NC1CCCCCC1)C1c2ccccc2C(=O)N1CCCN1CCOCC1 (centres undefined)	Autofluor counter 20267, BoNT-A LC inh2 inconclusive
CCCCNC(=O)COC(=O)c1ccc(NS(=O)(=O)c2ccc3c(c2)OCCO3)cc1	Autofluor counter 21536
COc1ccc2nc(SCC(=O)Nc3ccccc3C)[nH]c2c1	Autofluor counter 20993
Cc1ccccc1/C(N)=N/OC(=O)/C=C/c1ccccc1	Autofluor counter 22804
O=C(Nc1cccc2cccnc12)c1ccc2c(c1)OCCO2	Autofluor counter 23021, BoNT-A LC inh2 inconclusive
O=C(Nc1ccnn1C1CCN(C2CCC2)CC1)c1ccccc1	none
COc1ccc(C2=NOC(C(=O)NCc3ccco3)C2)cc1 (centres undefined)	Autofluor counter 20757
COc1ccccc1NC(=O)/C(C#N)=C/C=C/c1ccco1	Autofluor counter 22514
COc1cc(C2CC(=O)c3cnc(NC(=O)c4ccco4)nc3C2)cc(OC)c1OC (centres undefined)	none
C=CCn1c(Cc2cccs2)nnc1SCC(=O)NC1CC1	none
CCOC(=O)c1ccc(NS(=O)(=O)c2ccc3c(c2)NC(=O)CCS3)cc1	none
Fc1ccc(CN2CCCCCCC2)cc1F	Autofluor counter 16629
Cc1ccc(C)n1-c1ccc(N2CCOCC2)cc1	none
CC(C)OCCCNC(=O)c1cn(C)c2ccc(S(=O)(=O)N3CCCC3)cc2c1=O	none
CCC(C)(C)c1ccc(OCCN2C(=O)NC(C)(C)C2=O)cc1	Autofluor counter 22180
Cc1ccc(OCc2nnc(SCC(=O)O)n2N)cc1	none
Clc1ccc(-c2noc(CN3CCOCC3)n2)cc1	Anthrax LF prot inconclusive
O=C(CSc1ncn[nH]1)N1CCN(S(=O)(=O)c2ccc(Cl)cc2)CC1	Autofluor counter 21069
O=C(C1CC(=O)N(c2ccccc2)C1)N1CCN(c2ccccc2)CC1 (centres undefined)	none
CCOC(=O)c1sc(NC(=O)CN2CC(C)OC(C)C2)nc1C (centres undefined)	none
NC(=S)Nc1ccc(Cl)c(Cl)c1	BoNT F protease inconclusive, Anthrax LF prot 52
N=c1n(CC(=O)c2ccc([N+](=O)[O-])cc2)c2ccccc2n1Cc1ccccc1Cl	none
CCSc1nnc(-c2ccc(S(=O)(=O)N3CCOCC3)cc2)n1CC1CCCO1 (centres undefined)	none
COc1ccc(N(C)C(=O)CCC(=O)Nc2ccc3nc(N4CCOCC4)cc(C)c3c2)c(OC)c1	Autofluor counter 16645
CCOC(=O)C(CCSC)NC(=O)CN (centres undefined)	Autofluor counter 22429
COc1cccc(C(C)NC(=O)Nc2ccccc2Cl)c1 (centres undefined)	none
C=CC[C@@H](CC(=O)OC(C)(C)C)C(=O)OC[C@@H]1CCCN1C(=O)[C@@H](CC=C)CC(=O)N(CCO)Cc1ccccc1	none
O=C(Nc1ccc2c(c1)OCO2)c1cc(C2CCCCN2C(=O)CCCc2ccccc2)on1 (centres undefined)	none (no result: MazEF act)
CCC(=O)NC1(C(F)(F)F)C(=O)Nc2c1c(=O)n(C)c(=O)n2C (centres undefined)	Autofluor counter 23514
Cc1cc(NS(=O)(=O)c2ccc(NC(=O)c3ccco3)cc2)nc(C)n1	Autofluor counter 21969
CC(C)c1ccc(CN(C(=O)C2COc3ccccc3O2)C2CCS(=O)(=O)C2)cc1 (centres undefined)	Autofluor counter 16571
COc1cc(C)c(Cl)cc1S(=O)(=O)NCCCN1CCOCC1	none
CN1CCN(c2ccc([N+](=O)[O-])cc2NC(=O)c2cccs2)CC1	none
CCN1C(=O)/C(=C2\SC(=S)N(c3c(C)n(C)n(-c4ccccc4)c3=O)C2=O)c2ccccc21	Autofluor counter 20899, BoNT-A LC inh2 inconclusive
Cc1cc2oc(=O)cc(Cn3ccnc3)c2cc1C	Autofluor counter 16965
c1cncc(Nc2nc(-c3ccncc3)cs2)c1	Autofluor counter 18714
O=C(Nc1cccc(C(F)(F)F)c1)c1cc2ncc(Br)cn2n1	Autofluor counter 22276
CC(C)CCNC(=O)CN(CCCN1CCOCC1)C(=O)Cn1nnc(-c2ccc(F)cc2)n1	Autofluor counter 22173
COc1ccccc1-c1cnn2c(NC3CCCC3)cc(C)nc12	none
CN1CCN(c2ccccc2NC(=O)c2cc3ccccc3o2)CC1	Autofluor counter 21317
CCc1ccccc1OCC(=O)NC1CCCC1	Autofluor counter 23047
CCN1CCc2c(sc(NC(=O)c3cc4ccccc4cc3OC)c2C(N)=O)C1	none
COc1ccc(CCN2C(=NC(=O)C(C)C)SC3CS(=O)(=O)CC32)cc1OC (centres undefined)	BoNT F protease inconclusive
COc1ccc(CCNC(=O)CC2Nc3ccccc3NC2=O)cc1OC (centres undefined)	Autofluor counter 24834
Cn1nc(-c2ccccc2)c(C(O)c2ccc(Cl)cc2)c1Cl (centres undefined)	Autofluor counter 24423
COc1ccc(CC(=O)Nc2ccc(N3CCCC3)c(C)c2)cc1	none
O=C1Nc2ccccc2S/C1=C/Nc1cccc(Cl)c1	MazEF act 59
CC(OC(=O)C1=Cc2ccccc2OC1)C(=O)NCC1CCCO1 (centres undefined)	none
O=C(N/N=C/c1cccnc1)c1cc(-c2ccc(Br)cc2)nc2ccccc12	none
C=CCNC(=S)NNC(=O)c1cccn(Cc2ccc(Cl)cc2Cl)c1=O	Autofluor counter 22647, BoNT-A LC inh2 inconclusive
C=CCn1c(O)c(N=NC(=S)Nc2ccc(OC)c(Cl)c2)c2ccccc21	Anthrax LF prot 30
O=C(c1cc2cc(Br)ccc2oc1=O)N1CCN(c2ccccn2)CC1	Autofluor counter 16477
CCN1CCN(S(=O)(=O)c2ccc(Cl)c(C(=O)N(C)CCOc3ccc(Cl)cc3)c2)CC1	Autofluor counter inconclusive
COc1ccc(/C=C/c2cc(=O)c3cc(Cl)ccc3o2)cc1	MazEF act 54

Assay outcomes (PubChem)
